The source of these data is PubChem BioAssay (NCATS).

Inconclusive results are not listed. The source made the active and inactive calls. Calls come from the whole dose curve; as a rule, active = well fitted curve in the direction sought with a large enough effect; inconclusive = small, poorly fitted or top-dose-only effect, or another doubt; inactive = no such curve, though single readings can be large; an effect the other way counts as inactive or inconclusive.

One assay deals with HACAT. The assay can be described thus: qHTS assay to identify novel small-molecules to repurpose for Merkel cell carcinoma treatment (AID 1296009). Note: nearly all actives have a fitted effect of over 60% in size. Note: potency is the fitted concentration of half-maximal effect. Conditions: MCC and control cell lines, CellTiter-Glo viability, 72 h; at 44.8 µM (top of the series) unless noted. Summed up: (§1)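 Cell viability measured by CellTiter-Glo following 72 hr compound treatment at 37 degree celsius, with NPC and MIPE libraries tested in 8- and 11-point concentration series.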

The subject of a further assay is MCC-13. The assay is described as above. Conditions: MCC and control cell lines, CellTiter-Glo viability, 72 h; series mostly up to 46 µM. Summed up:
as §1

For a further assay, the system named is MCC-26. Described as above. The settings on record: MCC and control cell lines, CellTiter-Glo viability, 72 h; series mostly up to 46 µM. Summed up: as §1
The subject of another assay is MKL-1. The assay is described as above. Conditions: MCC and control cell lines, CellTiter-Glo viability, 72 h; series mostly up to 46 µM. Summed up:
as §1

In a further assay the test system is MKL-2. Described as above. Conditions: MCC and control cell lines, CellTiter-Glo viability, 72 h; series mostly up to 46 µM. Summed up:
as §1

The subject of another assay is UISO. The assay is described as above. Conditions: MCC and control cell lines, CellTiter-Glo viability, 72 h; series mostly up to 46 µM. Summed up:
as §1

Another assay has as its system WaGa. The description is as above. Conditions: MCC and control cell lines, CellTiter-Glo viability, 72 h; series mostly up to 46 µM. Summed up:
as §1

The subject of a further assay is C33A. Description: Primary qHTS to identify gynecologic anti-cancer compounds using libraries of approved drugs and bioactive compounds (AID 1345084). Note: nearly all actives have a fitted effect of over 55% in size. The settings on record: Gynecologic cancer cell panel viability, ATPlite luminescence, 48 h; series mostly up to 57.5 µM. Summed up: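 In this quantitative HTS, cell killing is estimated from loss of ATP-dependent luciferase light. Cells see five compound concentrations over a 48 h exposure.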

The next assay concerns HEK293T. The assay can be described thus: qHTS assay to identify novel small-molecules to repurpose for Merkel cell carcinoma treatment (AID 1296009). Note: nearly all actives have a fitted effect of over 60% in size. Note: potency is the fitted concentration of half-maximal effect. Conditions: MCC and control cell lines, CellTiter-Glo viability, 72 h; at 44.8 µM (top of the series). Summed up:
as §1

The next assay relates to NIH3T3. The assay is described as above. The settings on record: MCC and control cell lines, CellTiter-Glo viability, 72 h; at 44.8 µM (top of the series) unless noted. Summed up: as §1

As for `COc1ccc(OC)c(CC(C)N)c1` (stereo not given), in the assay on HACAT, the outcome was “inactive [at 92 µM]”. Also, the Potency result with MCC-13, with MCC-26, in the assay on MKL-1, with MKL-2, in the assay with UISO and in the assay with WaGa was “inactive” in each case. In the assay with C33A, the Potency entry is “inactive”.
In the case of `C[C@@H]1CC[C@H]2[C@@H](C)C(=O)O[C@@H]3O[C@@]4(C)CC[C@@H]1[C@]32OO4`, the compound was called inactive in the assay on HACAT. The Potency result in the assay on MCC-13, with MCC-26, in the assay with MKL-1, in the assay on MKL-2, with WaGa and in the assay with C33A was “inactive” throughout.
As to `C[N+]1(CCC(C(N)=O)(c2ccccc2)c2ccccc2)CCCCC1`, the compound was called inactive with HEK293T and with NIH3T3. In addition, the Potency entry with MCC-13, with MCC-26, with MKL-1, with MKL-2, with UISO and in the assay with WaGa was “inactive” in each case. For the same compound, the Potency entry in the assay on C33A is “inactive”.
Regarding `CN(C)CCc1c[nH]c2cccc(O)c12`, the outcome with HACAT is “inactive [at 92 µM]”. The Potency result in the assay on MCC-13, in the assay with MCC-26, with MKL-1, with MKL-2 and in the assay on C33A was “inactive” in each case.
In the case of `O=C(CCCN1CCC(n2c(=O)[nH]c3ccccc32)CC1)c1ccc(F)cc1`, the call in the assay on HACAT was inactive. The Potency result in the assay with MCC-13, with MCC-26, in the assay on MKL-1, in the assay with MKL-2, with UISO and in the assay on WaGa was “inactive” throughout. Moreover, the Potency entry in the assay on C33A is “inactive”.
On to `Cc1ncc2n1-c1ccc(Cl)cc1C(c1ccccc1F)=NC2`, for which the compound was classed as inactive in the assay with HACAT. In addition, the Potency result in the assay on MCC-13, in the assay on MCC-26, in the assay on MKL-1, in the assay with MKL-2, in the assay with UISO and in the assay on C33A was “inactive” throughout.
Turning to `NCc1cccnc1`, the call in the assay with HACAT was inactive. Besides, the Potency result with MCC-13, with MCC-26, in the assay with MKL-1, with MKL-2, with UISO and with WaGa was “inactive” throughout. In the assay on C33A, the Potency result is “inactive”.
Consider `C[C@H](N)[C@H](O)c1ccc(O)c(O)c1`, for which the compound was called inactive in the assay on HACAT. Further, the Potency entry in the assay on MCC-13, with MCC-26, with MKL-1, with UISO, in the assay with WaGa and with C33A was “inactive” throughout.
Take `C[C@H]1CNCCc2ccc(Cl)cc21`: the outcome in the assay on HEK293T and in the assay with NIH3T3 was inactive. Further, the Potency result in the assay on MCC-13, in the assay on MCC-26, in the assay with MKL-1, in the assay on MKL-2, in the assay on UISO and with WaGa was “inactive” each time. The Potency entry in the assay with C33A is “inactive”.
As to `CCOC(=O)NC(C)(C)Cc1ccc(Cl)cc1`, in the assay with HEK293T, the call was inactive. For the same compound, the Potency result with MCC-13, in the assay with MCC-26, in the assay with MKL-1, with MKL-2, in the assay on UISO and with WaGa was “inactive” in each case. Moreover, in the assay with C33A, the Potency result was “inactive”.
Consider `CC(C)NCC(O)c1ccc(N)c(C#N)c1` (stereo not given), for which, in the assay with HEK293T, the compound was called inactive. Besides, the Potency result in the assay with MCC-13, in the assay with MCC-26, in the assay on MKL-1, in the assay with MKL-2, with UISO and in the assay on WaGa was “inactive” throughout. Further, the Potency result in the assay with C33A is “inactive”.
Regarding `C=CCOC(Cn1ccnc1)c1ccc(Cl)cc1Cl` (stereo not given), the compound was called inactive with HACAT. In addition, the Potency entry in the assay on MCC-13, in the assay with MCC-26, with MKL-1, in the assay on WaGa and in the assay with C33A was “inactive” in each case.
As to `O=C(NC(=O)c1c(F)cccc1F)Nc1cc(Cl)c(OC(F)(F)C(F)C(F)(F)F)cc1Cl` (stereo not given), in the assay with HACAT, the call was inactive. Further, the Potency entry in the assay on MCC-13, in the assay on MCC-26, with MKL-1, with UISO, with WaGa and with C33A was “inactive” each time.
`CC1N=C(N)OC1c1ccccc1` (stereo not given): the outcome in the assay on HACAT was “inactive [at 92 µM]”. Moreover, the Potency result in the assay on MCC-13, in the assay with MCC-26, in the assay on MKL-1, in the assay with MKL-2, in the assay on UISO and in the assay on C33A was “inactive” in each case.
Turning to `CN1CCC(N(Cc2ccccc2)c2ccccc2)CC1`, the compound was classed as inactive in the assay with HACAT. The Potency result in the assay on MCC-13, in the assay on MCC-26, in the assay on MKL-1, in the assay with UISO and in the assay with C33A was “inactive” in each case.
On to `CC(C)[N+](C)(CCC(C(N)=O)(c1ccccc1)c1ccccc1)C(C)C`, for which the compound was called inactive in the assay with HACAT and in the assay with NIH3T3. Moreover, the Potency entry in the assay with MCC-13, with MCC-26 and in the assay with UISO was “inactive” throughout. For the same compound, the Potency in the assay on WaGa was 23.7 µM (active).
In the case of `CC(Cc1ccccc1)NCCCCl` (stereo not given), the result in the assay with HACAT was inactive. Besides, the Potency entry with MCC-13, in the assay on MCC-26, in the assay on MKL-1, in the assay with UISO, in the assay on WaGa and in the assay on C33A was “inactive” throughout.
On to `c1cc2c(c(N3CCNCC3)c1)OCCO2`, for which the outcome in the assay with HACAT was inactive. For the same compound, the Potency entry in the assay on MCC-13, in the assay with MCC-26, in the assay on MKL-1, in the assay on MKL-2, with UISO and in the assay with WaGa was “inactive” in each case. Also, the Potency result in the assay with C33A is “inactive”.
For the compound `COc1ccc(C(=O)N2CCCC2=O)cc1`, in the assay with HEK293T, the compound was classed as inactive. Further, the Potency entry in the assay with MCC-13, with MCC-26, in the assay on MKL-1, with MKL-2, in the assay on UISO and in the assay with WaGa was “inactive” each time. For the same compound, the Potency result in the assay on C33A was “inactive”.
On to `CC#C[C@]1(O)CC[C@H]2[C@@H]3C[C@H](C)C4=CC(=O)CC[C@]4(C)[C@H]3CC[C@@]21C`, for which the result in the assay on HACAT was inactive. Besides, the Potency entry in the assay on MCC-13, in the assay with MCC-26, in the assay with MKL-1, in the assay on UISO and in the assay with C33A was “inactive” throughout.
Take `CC(CC(C(N)=O)(c1ccccc1)c1ccccc1)N(C)C` (stereo not given): the compound was called inactive with HEK293T and in the assay with NIH3T3. In addition, the Potency result in the assay with MCC-13, in the assay on MCC-26, with MKL-1, with MKL-2, with UISO and in the assay on WaGa was “inactive” throughout. The Potency entry with C33A is “inactive”.
As to `COP(=S)(OC)Oc1ccc(S(N)(=O)=O)cc1`, the result in the assay with HACAT was inactive. In addition, the Potency result with MCC-13, with MCC-26, in the assay with MKL-1, in the assay with MKL-2, in the assay on UISO and in the assay with WaGa was “inactive” in each case. In addition, in the assay on C33A, the Potency result was “inactive”.
Turning to `O=C(CCCCl)c1ccc(F)cc1`, the call in the assay on HEK293T was inactive. The Potency result in the assay on MCC-13, in the assay with MCC-26, with MKL-1, in the assay on MKL-2, in the assay with UISO and in the assay on WaGa was “inactive” each time. Besides, the Potency result in the assay on C33A was “inactive”.
In the case of `CCC(=O)O[C@H]1CC[C@H]2[C@@H]3CCC4=CC(=O)CC[C@]4(C)[C@H]3CC[C@]12C`, the outcome in the assay on HACAT was inactive. The Potency result in the assay with MCC-13, in the assay on MCC-26, with MKL-1, in the assay with MKL-2, in the assay on UISO and in the assay with C33A was “inactive” in each case.
With `CC(C(O)c1ccccc1)N(C)C/C=C/c1ccccc1` (stereo not given), the call in the assay on HACAT was inactive. Besides, the Potency result with MCC-13, in the assay on MCC-26, in the assay on MKL-1, in the assay with MKL-2, in the assay with UISO and in the assay on WaGa was “inactive” in each case. Also, the Potency entry in the assay on C33A is “inactive”.
In the case of `Cc1nnc2n1-c1sc(CCC(=O)N3CCOCC3)cc1C(c1ccccc1Cl)=NC2`, the result with HEK293T was inactive. In addition, the Potency entry in the assay with MCC-13, in the assay on MCC-26, in the assay on MKL-1, in the assay on MKL-2, with UISO and in the assay on WaGa was “inactive” throughout. In addition, in the assay with C33A, the Potency entry was “inactive”.
For `COc1cc(C[C@@H](C)N)c(OC)cc1C`, the Potency result in the assay on MCC-13, with MCC-26, with MKL-1, in the assay with MKL-2, in the assay with UISO and in the assay with WaGa was “inactive” in each case.
Take `COP(=O)(OC)OC=C(Cl)Cl`: the Potency entry in the assay on MCC-13, with MCC-26, in the assay on MKL-1, in the assay with MKL-2, in the assay on UISO and in the assay on WaGa was “inactive” in each case. Further, the Potency entry in the assay with C33A was “inactive”. Besides, in the assay with NIH3T3, the call was inactive.
On to `c1ccc2nc(N3CCNCC3)ccc2c1`, for which the Potency entry with MCC-13, with MCC-26, in the assay with MKL-1, in the assay with MKL-2, in the assay with UISO and in the assay on WaGa was “inactive” each time. Also, the Potency entry in the assay on C33A was “inactive”.
